Assay results as given in PubChem BioAssay (Tox21).
Records with an inconclusive call do not appear. Entries that show only a call come without a potency. The source made the active and inactive calls. Unless noted, calls come from the whole dose curve.

How the values were obtained:
[1] = Nuclear factor erythroid 2-related factor 2/antioxidant responsive element (Nrf2/ARE) small molecule agonists: qHTS cell viability counter screen in human keratinocytes (AID 1919968; active = well fitted curve in the direction sought with a large enough effect in the repeat runs; an effect the other way counts as inactive or inconclusive; note: nearly all actives have a fitted effect of over 55% in size; note: potency is the fitted concentration of half-maximal effect)
Summary of the method: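 Viability counter-screen: KeratinoSens reporter cells, DMSO-delivered compounds, 23 h at 37 C, CellTiter-Fluor fluorescence.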

[2] = Nuclear factor erythroid 2-related factor 2/antioxidant responsive element (Nrf2/ARE) small molecule agonists: luciferase reporter gene qHTS assay in human keratinocytes (AID 1919969); note: nearly all actives have a fitted effect of over 35% in size; note: potency is the fitted concentration of half-maximal effect
[3] = molecular target: Gonadotropin-releasing hormone receptor (Homo sapiens) (UniProt P30968); test: Human gonadotropin-releasing hormone receptor (GnRHR) small molecule agonists, calcium flux assay in GnRHR-HEK293 cells (AID 1920063); note: nearly all actives have a fitted effect of over 35% in size
Summary of the method: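 Tox21-format agonist screen using human GnRHR-expressing HEK293 cells and a fluorescent calcium dye; kinetic 3-min fluorescence reading after compound addition, 15-point concentration series run in triplicate.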

[4] = molecular target: KiSS-1 receptor (Homo sapiens) (UniProt Q969F8); test: Human kisspeptin (KISS1R) small molecule agonists, calcium flux assay in KISS1R-HEK293 cells (AID 1920064; active = well fitted curve in the direction sought with a large enough effect in the repeat runs; an effect the other way counts as inactive or inconclusive)
Summary of the method: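 Intracellular calcium mobilization in KISS1R-HEK293 cells was recorded by fluorescence (Ex/Em 480/540) for 3 min following compound addition to cells pre-loaded 1 h with calcium dye.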

[5] = p53 small molecule agonists, cell-based qHTS assay with human liver microsomes (AID 1963577);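 note: p53 response element beta-lactamase reporter cells with liver microsomes plus NADPH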
Summary of the method: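 With metabolic activation: human liver microsomes (0.5 mg/mL final) plus NADPH (0.5 mg/mL final) added alongside compounds to p53RE-bla cells; 16 h 37 C exposure; beta-lactamase read by LiveBLAzer fluorescence.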

[6] = p53 small molecule agonists, cell-based qHTS assay with rat liver microsomes (AID 1963578)
Summary of the method: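 Metabolic activation by rat liver microsomes and NADPH, each 0.5 mg/mL final, added right after compounds to p53RE-bla reporter cells (4,000/well, plated 5 h earlier). 16 h at 37 C, then LiveBLAzer substrate for 2 h at room temperature in the dark; fluorescence read-out.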

[7] = p53 small molecule agonists, cell-based qHTS assay with rat liver microsomes: qHTS cell viability counter screen (AID 1963580); note: nearly all actives have a fitted effect of over 45% in size
Summary of the method: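 Viability is assessed in parallel with the p53 reporter read: HCT-116 p53RE-bla cells receive compounds plus rat microsomes and NADPH (0.5 mg/mL final apiece), incubate 16 h at 37 C, and then CellTiter-Glo luminescence is recorded.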

[8] = p53 small molecule agonists, cell-based qHTS assay: qHTS cell viability counter screen (AID 1963581); note: nearly all actives have a fitted effect of over 45% in size
Summary of the method: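 Compounds are pinned onto HCT-116 p53RE-bla cells and left 16 h at 37 C. Following the reporter FRET read, ATP is quantified by CellTiter-Glo luminescence after 30 min at room temperature.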

[9] = cAMP Responsive Elements (CRE) small molecule agonists, cell-based qHTS assay (AID 1963590)
Summary of the method: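 FRET-based beta-lactamase readout (LiveBLAzer B/G, 2 h RT) quantified CRE activation in HEK 293T CRE-bla cells after 3 h treatment with DMSO-dissolved compounds.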

[10] = molecular target: Beta-2 adrenergic receptor (Homo sapiens) (UniProt P07550); test: Adrenergic beta2 receptor (ADRB2) small molecule antagonists, cell-based qHTS assay (AID 1963592); note: nearly all actives have a fitted effect of over 50% in size; note: potency is the fitted concentration of half-maximal effect
Summary of the method: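 Cells (CHO, stable ADRB2 overexpression) incubated 18-20hr at 37C; compounds added from DMSO; agonist mix (1nM isoproterenol, 100uM IBMX, 25uM Ro-20-1724) added; 0.5hr RT; d2-cAMP and anti-cAMP-cryptate added; 1hr RT; 665/615 nm read.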

[11] = molecular target: Beta-2 adrenergic receptor (Homo sapiens) (UniProt P07550); test: Adrenergic beta2 receptor (ADRB2) small molecule agonists, cell-based qHTS assay (AID 1963593);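 note: CHO cells stably overexpressing human ADRB2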
Summary of the method: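 CHO cells stably over-expressing ADRB2 were plated overnight at 37C, then dosed with compounds plus a stimulation mix containing 100uM IBMX and 25uM Ro-20-1724 for 0.5hr at room temperature. cAMP was measured by HTRF competition, 1hr.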

[12] = molecular target: D(2) dopamine receptor (Homo sapiens) (UniProt P14416); test: Dopamine D2 receptor (DRD2) small molecule agonists, cell-based qHTS assay (AID 1963594); note: nearly all actives have a fitted effect of over 35% in size
Summary of the method: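 HEK293 cells stably expressing human DRD2, pre-treated with PDE inhibitor Ro20-1724 (0.1 mM final) and compound 10 min at room temperature, then stimulated with NKH477 (200nM […]) for 30 min. cAMP read by HTRF (665/620 nm).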

[13] = molecular target: D(2) dopamine receptor (Homo sapiens) (UniProt P14416); test: Dopamine D2 receptor (DRD2) small molecule antagonists, cell-based qHTS assay (AID 1963595; active = well fitted inhibition curve with a large enough effect in the signal ratio in the repeat runs, with a control signal flat; the % refers to the signal ratio; note: potency is the fitted concentration of half-maximal effect)
Summary of the method: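 Antagonist mode in DRD2-HEK293 cells: after compound addition with 0.1 mM Ro20-1724, cells received quinpirole (12 nM) and NKH477 (200 nM) for 30 min at room temperature; HTRF cAMP read after 1 h detection.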

[14] = G protein-coupled receptor (GPCR) small molecule agonists, calcium flux assay: HEK293 wild type cell line counter screen (AID 1920065)
Summary of the method: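 In this agonist-mode screen, ATP is the positive control and DMSO the vehicle. Cells grow 18 h before a 1 h dye incubation at 37 C; signal is taken at Ex/Em 480/540 over 3 min.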

[15] = molecular target: 5-hydroxytryptamine receptor 2A (Homo sapiens) (UniProt P28223); test: 5-hydroxytryptamine receptor 2A (HTR2A) small molecule antagonists, cell-based qHTS assay (AID 1963586); note: nearly all actives have a fitted effect of over 45% in size
Summary of the method: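 Antagonist-mode intracellular calcium assay: DOI (4 nM) added after 5 min compound pre-incubation at room temperature to dye-loaded HTR2A-CHO cells. Fluorescence followed for 3 min, sampled every second.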

[16] = molecular target: 5-hydroxytryptamine receptor 2A (Homo sapiens) (UniProt P28223); test: 5-hydroxytryptamine receptor 2A (HTR2A) small molecule agonists, cell-based qHTS assay (AID 1963587); note: nearly all actives have a fitted effect of over 30% in size
Summary of the method: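 CHO cells stably expressing human HTR2A, plated 18 h, loaded with calcium dye 1 h at 37 C. Agonist mode: compounds added and intracellular calcium fluorescence recorded kinetically for 2 min at 1 sec intervals.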

[17] = molecular target: Muscarinic acetylcholine receptor M1 (Homo sapiens) (UniProt P11229); test: Cholinergic receptor muscarinic 1 (CHRM1) small molecule antagonists, cell-based qHTS assay (AID 1963588); note: nearly all actives have a fitted effect of over 40% in size; note: potency is the fitted concentration of half-maximal effect
Summary of the method: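 CHRM1-CHO calcium-flux assay, antagonist mode. Cells were seeded 18 h, dye-loaded 1 h at 37 C and given compound for 5 min at RT, then acetylcholine was added at 50nM. FDSS fluorescence was read 3 min; 15 concentrations, three runs.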

[18] = molecular target: Muscarinic acetylcholine receptor M1 (Homo sapiens) (UniProt P11229); test: Cholinergic receptor muscarinic 1 (CHRM1) small molecule agonists, cell-based qHTS assay (AID 1963589); note: nearly all actives have a fitted effect of over 35% in size
Summary of the method: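 Stable CHRM1-CHO cells (human receptor) were incubated 18 h, dye-loaded for 1 h at 37 C and exposed to test compounds for agonist activity, with calcium-dependent fluorescence followed kinetically.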

[19] = cAMP Responsive Elements (CRE) small molecule antagonists, cell-based qHTS assay (AID 1963591; active = well fitted inhibition curve with a large enough effect in the signal ratio in the repeat runs, not every such curve was filed as active; the % refers to the signal ratio)
Summary of the method: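 qHTS in CRE-bla HEK 293T cells: compound in DMSO, then 0.25 uM NKH477 (final), 3 h at 37 °C/5% CO2; beta-lactamase FRET read-out after 2 h substrate incubation.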

[20] = p53 small molecule agonists, cell-based qHTS assay with human liver microsomes: qHTS cell viability counter screen (AID 1963579); note: nearly all actives have a fitted effect of over 45% in size; note: potency is the fitted concentration of half-maximal effect
Summary of the method: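 Metabolic activation used human liver microsomes and NADPH, both 0.5 mg/mL final, over 16 hours at 37 C on p53RE-bla cells (4,000/well). Cytotoxicity measured by CellTiter-Glo luminescence, 30 min at room temperature.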

Sequence of Beta-2 adrenergic receptor (Homo sapiens) (P07550 whole entry, looked up): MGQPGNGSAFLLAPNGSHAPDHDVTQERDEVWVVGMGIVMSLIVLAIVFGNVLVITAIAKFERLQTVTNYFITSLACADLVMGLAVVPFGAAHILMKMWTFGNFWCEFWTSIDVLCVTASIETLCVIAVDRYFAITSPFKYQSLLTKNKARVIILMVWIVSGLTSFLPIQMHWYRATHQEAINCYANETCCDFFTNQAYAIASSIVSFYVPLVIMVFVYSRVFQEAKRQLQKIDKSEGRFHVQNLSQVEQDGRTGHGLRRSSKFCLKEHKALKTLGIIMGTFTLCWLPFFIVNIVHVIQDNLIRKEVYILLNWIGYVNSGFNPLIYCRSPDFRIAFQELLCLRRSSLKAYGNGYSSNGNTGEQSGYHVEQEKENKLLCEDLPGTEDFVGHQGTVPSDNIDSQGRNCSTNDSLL
Sequence of KiSS-1 receptor (Homo sapiens) (Q969F8 whole entry, looked up): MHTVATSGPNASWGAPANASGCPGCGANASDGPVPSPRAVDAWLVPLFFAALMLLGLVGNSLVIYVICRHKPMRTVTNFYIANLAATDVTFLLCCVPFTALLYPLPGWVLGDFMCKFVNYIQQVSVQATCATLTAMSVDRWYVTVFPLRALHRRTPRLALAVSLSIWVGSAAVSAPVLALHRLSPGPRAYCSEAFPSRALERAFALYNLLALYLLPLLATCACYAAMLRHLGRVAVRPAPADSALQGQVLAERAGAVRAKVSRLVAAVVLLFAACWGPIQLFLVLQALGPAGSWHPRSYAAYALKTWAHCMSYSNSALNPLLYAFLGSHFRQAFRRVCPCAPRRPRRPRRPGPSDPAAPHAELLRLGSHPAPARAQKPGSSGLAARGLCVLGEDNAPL
Sequence of 5-hydroxytryptamine receptor 2A (Homo sapiens) (P28223 whole entry, looked up): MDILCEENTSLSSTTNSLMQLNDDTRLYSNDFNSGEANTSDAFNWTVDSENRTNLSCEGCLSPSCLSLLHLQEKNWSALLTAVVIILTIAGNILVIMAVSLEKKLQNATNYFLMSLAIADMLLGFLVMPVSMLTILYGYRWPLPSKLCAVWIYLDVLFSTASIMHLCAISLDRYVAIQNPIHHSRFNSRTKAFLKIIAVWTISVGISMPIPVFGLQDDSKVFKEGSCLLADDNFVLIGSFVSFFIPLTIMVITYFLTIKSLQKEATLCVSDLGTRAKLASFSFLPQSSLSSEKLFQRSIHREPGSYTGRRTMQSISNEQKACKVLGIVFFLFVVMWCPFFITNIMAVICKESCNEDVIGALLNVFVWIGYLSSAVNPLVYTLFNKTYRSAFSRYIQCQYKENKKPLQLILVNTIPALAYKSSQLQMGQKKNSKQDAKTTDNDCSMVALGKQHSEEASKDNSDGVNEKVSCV
Sequence of Gonadotropin-releasing hormone receptor (Homo sapiens) (P30968 whole entry, looked up): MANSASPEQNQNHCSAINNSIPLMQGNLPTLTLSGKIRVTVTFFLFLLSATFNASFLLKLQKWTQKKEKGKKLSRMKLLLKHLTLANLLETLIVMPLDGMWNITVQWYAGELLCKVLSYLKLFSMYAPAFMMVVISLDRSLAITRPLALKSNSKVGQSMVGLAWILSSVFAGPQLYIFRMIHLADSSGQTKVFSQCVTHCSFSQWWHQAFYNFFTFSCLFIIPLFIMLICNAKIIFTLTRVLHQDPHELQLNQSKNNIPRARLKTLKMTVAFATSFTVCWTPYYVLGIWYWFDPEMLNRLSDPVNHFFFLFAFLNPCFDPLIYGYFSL
Sequence of D(2) dopamine receptor (Homo sapiens) (P14416 whole entry, looked up): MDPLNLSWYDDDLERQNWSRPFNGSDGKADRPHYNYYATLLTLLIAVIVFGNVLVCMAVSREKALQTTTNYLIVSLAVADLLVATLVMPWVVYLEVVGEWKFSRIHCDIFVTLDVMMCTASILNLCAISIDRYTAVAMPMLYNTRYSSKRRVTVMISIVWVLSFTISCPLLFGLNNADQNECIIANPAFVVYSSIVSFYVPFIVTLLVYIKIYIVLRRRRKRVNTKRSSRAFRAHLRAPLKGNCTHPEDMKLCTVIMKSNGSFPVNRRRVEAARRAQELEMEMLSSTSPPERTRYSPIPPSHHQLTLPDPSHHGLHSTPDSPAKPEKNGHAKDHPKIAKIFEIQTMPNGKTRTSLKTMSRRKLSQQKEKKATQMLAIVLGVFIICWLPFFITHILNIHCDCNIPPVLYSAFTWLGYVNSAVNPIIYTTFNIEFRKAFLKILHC
Sequence of Muscarinic acetylcholine receptor M1 (Homo sapiens) (P11229 whole entry, looked up): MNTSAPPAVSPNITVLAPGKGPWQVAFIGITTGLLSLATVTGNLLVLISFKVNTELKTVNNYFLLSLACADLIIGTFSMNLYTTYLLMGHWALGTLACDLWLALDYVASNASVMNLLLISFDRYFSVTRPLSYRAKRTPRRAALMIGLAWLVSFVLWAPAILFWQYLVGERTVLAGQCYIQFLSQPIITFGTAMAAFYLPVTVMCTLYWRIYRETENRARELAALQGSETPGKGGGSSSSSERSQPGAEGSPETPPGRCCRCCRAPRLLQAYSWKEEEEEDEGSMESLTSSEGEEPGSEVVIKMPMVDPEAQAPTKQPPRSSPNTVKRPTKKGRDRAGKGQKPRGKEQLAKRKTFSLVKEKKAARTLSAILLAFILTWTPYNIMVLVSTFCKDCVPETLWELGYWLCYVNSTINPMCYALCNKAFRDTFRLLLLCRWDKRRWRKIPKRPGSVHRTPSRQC

Row | Compound | Potency [1] | Potency [2] | Potency [3] | Potency [4] | Potency [5] | Potency [6] | Potency [7] | Potency [8] | Potency [9] | Potency [10] | Potency [11] | Potency [12] | Potency [13] | Potency [14] | Potency [15] | Potency [16] | Potency [17] | Potency [18] | Potency [19] | Potency [20]
1 | NCC1(CC(=O)O)CCCCC1 | inactive | inactive | inactive | inactive | inactive | inactive | inactive | inactive | inactive | inactive | inactive | inactive | inactive | – | – | – | – | – | – | –
2 | CCc1cc2c(s1)-n1c(C)nnc1CN=C2c1ccccc1Cl | inactive | inactive | inactive | inactive | – | – | inactive | inactive | inactive | inactive | – | inactive | inactive | inactive | inactive | inactive | inactive | inactive | – | –
3 | Clc1cccc(SC2CCNCC2)n1 | inactive | inactive | inactive | inactive | – | – | inactive | – | inactive | 15 µM (active) | – | inactive | inactive | inactive | – | – | – | inactive | inactive | –
4 | Cc1ccc(-c2c(Cl)nc(C#N)n2S(=O)(=O)N(C)C)cc1 | 15.3 µM (active) | 9.68 µM (active) | inactive | inactive | inactive | inactive | inactive | inactive | – | inactive | – | inactive | inactive | – | inactive | inactive | inactive | inactive | – | inactive
5 | CCCN1CCC[C@@H]2Cc3[nH]ncc3C[C@H]21 | inactive | inactive | inactive | inactive | inactive | inactive | inactive | inactive | inactive | inactive | inactive | – | – | – | – | – | inactive | inactive | inactive | inactive
6 | CCSCc1ccccc1OC(=O)NC | inactive | inactive | inactive | inactive | – | – | – | inactive | inactive | inactive | inactive | inactive | inactive | inactive | inactive | – | inactive | inactive | inactive | –
7 | CON(C)C(=O)Nc1ccc(Br)cc1 | inactive | inactive | inactive | inactive | inactive | inactive | – | inactive | inactive | inactive | – | inactive | inactive | – | inactive | inactive | inactive | inactive | inactive | inactive
8 | O=C1C(Cl)C(CCl)CN1c1cccc(C(F)(F)F)c1 (centres undefined) | inactive | inactive | inactive | inactive | inactive | inactive | inactive | – | – | inactive | – | inactive | inactive | – | inactive | inactive | inactive | inactive | – | inactive
9 | C(COCC1CO1)OCC1CO1 (centres undefined) | inactive | 68.6 µM (active) | inactive | inactive | inactive | inactive | – | inactive | inactive | inactive | – | inactive | inactive | – | – | inactive | inactive | inactive | inactive | 32.4 µM (active)
10 | COc1cccc(C(=O)CCN[C@@H](C)[C@H](O)c2ccccc2)c1 | inactive | 33.5 µM (active) | inactive | – | – | inactive | inactive | inactive | inactive | inactive | – | inactive | 15 µM (active) | inactive | – | – | inactive | inactive | – | inactive
11 | ClCCCCBr | inactive | inactive | inactive | inactive | – | – | – | inactive | inactive | inactive | inactive | inactive | – | – | – | inactive | inactive | inactive | inactive | inactive
12 | N#CNC#N | inactive | inactive | inactive | – | inactive | inactive | inactive | – | inactive | inactive | – | inactive | inactive | inactive | inactive | – | inactive | inactive | – | –
13 | CCCC[N+]1(C)[C@@H]2CC(OC(=O)[C@H](CO)c3ccccc3)C[C@H]1[C@@H]1O[C@@H]12 (some centres undefined) | inactive | inactive | inactive | – | inactive | inactive | inactive | inactive | inactive | inactive | inactive | inactive | inactive | inactive | inactive | – | 3.65 µM (active) | inactive | inactive | inactive
